Reference: PubChem BioAssay (NCATS)
Inconclusive results are not listed. Activity calls are given as the source filed them. Unless noted, calls come from the whole dose curve; as a rule, active = well fitted curve in the direction sought with a large enough effect; inconclusive = small, poorly fitted or top-dose-only effect, or another doubt; inactive = no such curve, though single readings can be large; an effect the other way counts as inactive or inconclusive.

Key:
[1] = molecular target: Cytochrome P450 3A4 (Homo sapiens) (UniProt P08684); assay: qHTS Assay for Inhibitors and Substrates of Cytochrome P450 3A4 (AID 884); details: recombinant CYP3A4, Luciferin-PPXE luminescence; series mostly up to 57.1 µM; note: potency is the fitted concentration of half-maximal effect; nearly all actives have a fitted effect of over 50% in size
In short: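 20 nM human CYP3A4 with 25 uM Luciferin-PPXE (at KM) in 200 mM KPO4, preincubated 10 min with compound; NADPH regeneration started a 60 min RT reaction. Luciferin detected by luminescence, normalized to 57 uM ketoconazole as full inhibition.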

[2] = molecular target: Cytochrome P450 3A4 (Homo sapiens) (UniProt P08684); assay: qHTS Assay for Activators of Cytochrome P450 3A4 (AID 885); details: recombinant CYP3A4, Luciferin-PPXE luminescence, 60 min; series mostly up to 57.1 µM; note: nearly all actives have a fitted effect of over 65% in size
In short: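 Human CYP3A4 (20 nM) with Luciferin-PPXE at 25 uM (its KM) in 200 mM KPO4; 10 min compound preincubation, then NADPH regeneration and 60 min reaction at RT. Luciferin read by luminescence; normalized to 57 uM ketoconazole full inhibition.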

[3] = qHTS for Inhibitors of the Functional Ribonucleoprotein Complex (vRNP) of Lassa (LASV) Arenavirus: LASV Primary Screen - GLuc reporter signal (AID 1347082; calls by dose curve; tested in HEK293 reporter line; note: nearly all actives have a fitted effect of over 60% in size; note: potency is the fitted concentration of half-maximal effect); details: LASV minigenome vRNP, Gaussia luciferase reporter; series mostly up to 57.5 µM
[4] = qHTS for Inhibitors of the Functional Ribonucleoprotein Complex (vRNP) of Lassa (LASV) Arenavirus: Viability assay - alamar blue signal for LASV Primary Screen (AID 1347083; calls by dose curve; tested in HEK293 reporter line; note: nearly all actives have a fitted effect of over 80% in size; note: potency is the fitted concentration of half-maximal effect); details: cell viability, alamar blue fluorescence (LASV minigenome counter-screen); series mostly up to 57.5 µM
[5] = qHTS for Inhibitors of the Functional Ribonucleoprotein Complex (vRNP) of Lymphocytic Choriomeningitis Arenaviruses (LCMV): Viability assay - alamar blue signal for LCMV Primary Screen (AID 1347085; calls by dose curve; tested in HEK293 reporter line; note: nearly all actives have a fitted effect of over 80% in size; note: potency is the fitted concentration of half-maximal effect); details: alamar blue viability counter-screen, LCMV vRNP screen cells; series mostly up to 57.5 µM
[6] = molecular target: Nucleoprotein (Lymphocytic choriomeningitis virus (strain Armstrong)) (UniProt P09992); assay: qHTS for Inhibitors of the Functional Ribonucleoprotein Complex (vRNP) of Lymphocytic Choriomeningitis Arenaviruses (LCMV): LCMV Primary Screen - GLuc reporter signal (AID 1347086; calls by dose curve; note: nearly all actives have a fitted effect of over 70% in size); details: LCMV minigenome vRNP cell assay, Gaussia luciferase reporter; series mostly up to 57.5 µM
[7] = molecular target: Alpha-galactosidase (Coffea arabica) (UniProt Q42656); assay: Counterscreen for Glucocerebrosidase Inhibitors: qHTS Assay for Coffee Bean alpha-Galactosidase at pH 5.9 (AID 998); details: coffee bean alpha-galactosidase enzyme assay; series mostly up to 76.9 µM
In short: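 Compounds were titrated from 0.7 nM to 77 uM against green coffee bean alpha-galactosidase (2 nM) using 80 uM fluorogenic 4-methylumbelliferyl substrate. After 20 min at room temperature, reactions were stopped at pH 10 and read by fluorescence.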

[8] = Inducers of the Endoplasmic Reticulum Stress Response (ERSR) in human glioma: Validation (AID 504836); details: human glioma cells, ER stress response reporter; series mostly up to 38.3 µM
In short: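 ERSR induction read as luciferase luminescence (Bright-Glo, 10 min at room temperature) in stably transfected human U87-MG glioma cells exposed to compounds for 16 h, using GRP78 as sensor.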

[9] = Primary qHTS to identify inhibitors of SARS-CoV-2 cell entry (AID 1645846; calls by dose curve; note: nearly all actives have a fitted effect of over 45% in size; note: potency is the fitted concentration of half-maximal effect); details: SARS-CoV-2 pseudovirus cell entry assay, luminescence; activity change, negative = inhibition: at 57.1 µM (top of the series) unless noted; series mostly up to 57.1 µM
In short: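 Entry measured by luciferase signal 48 h after adding SARS-CoV-2-S pseudotyped MLV particles to HEK293-ACE2 cells preincubated 1 h with compounds. Normalisation: bald particles and spike particles.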

[10] = Confirmatory qHTS to identify inhibitors of SARS-CoV-2 cell entry (AID 1645844; calls by dose curve; note: potency is the fitted concentration of half-maximal effect; nearly all actives have a fitted effect of over 45% in size); details: SARS-CoV-2 pseudotyped particle cell entry, luciferase; series mostly up to 57.2 µM
In short: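 Luminescence from a luciferase reporter, read 48 hr after pseudotyped-particle addition, gives entry signal, normalised to spike-bearing PP wells and bald PP lacking fusion protein wells. Cells are Expi293F stably expressing human ACE2, compound-pretreated 1 hr.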

[11] = Cytotoxicity counterscreen for inhibitors of SARS-CoV-2 cell entry (AID 1645845; calls by dose curve; note: nearly all actives have a fitted effect of over 50% in size); details: cell viability (SARS-CoV-2 entry assay cells); series mostly up to 57.1 µM
In short: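 48 h compound treatment (after 1 h preincubation), HEK293-ACE2 cells, 37 C/5% CO2; ATP luminescence endpoint; normalized to cell wells and media blanks.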

[12] = VSVG counterscreen qHTS to identify inhibitors of SARS-CoV-2 cell entry (AID 1645847; calls by dose curve; note: potency is the fitted concentration of half-maximal effect; nearly all actives have a fitted effect of over 65% in size); details: VSV-G pseudotyped particle entry, luciferase; series mostly up to 57.2 µM
In short: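 Luminescence read after 48 h infection at 37 C with VSV-G-pseudotyped MLV particles, following 1 h compound exposure of Expi293F cells stably expressing human ACE2; scaled between bald particle and VSV-G particle wells.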

[13] = molecular target: Cytochrome P450 1A2 (Homo sapiens) (UniProt P05177); assay: p450-cyp1a2 (AID 410; calls by dose curve; note: potency is the fitted concentration of half-maximal effect); details: recombinant CYP1A2, luciferin-ME demethylation, luminescence; series mostly up to 57 µM
In short: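 Inhibition was calculated relative to 57 uM furafylline (full inhibition). The reaction used human CYP1A2 at 20nM with Luciferin-ME at its Km, 100uM, driven by an NADPH-regenerating system for 60 min at room temperature.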

[14] = molecular target: Glucocorticoid receptor (Homo sapiens) (UniProt P04150); assay: GR-EFC Redistribution (AID 451; calls by dose curve; note: potency is the fitted concentration of half-maximal effect); details: CHO-K1 GR-EFC translocation, beta-gal luminescence, 2 h
In short: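 Translocation of GR-ED fusion to nuclear EA restores b-gal, read by luminescence after 1 h room-temperature detection. Engineered CHO-K1 biosensor cells, 1,000/well, exposed 2 h at 37 C to titrations up to 46 uM final.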

[15] = molecular target: Mitogen-activated protein kinase 10 (Mus musculus) (UniProt Q61831); assay: JNK3 AlphaScreen Assay (AID 530; active = well fitted curve in either direction with a large enough effect, not every such curve was filed as active;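 note: kinase came from lysate of stimulated human HepG2 cells; signal reports phosphorylation of biotinylated GST-cJun 1-79 at Ser73 with 10 µM ATP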); details: JNK3 lysate, c-Jun phosphorylation; series mostly up to 57.1 µM
In short: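 Room-temperature AlphaScreen kinase assay; pre-activated HepG2 lysate as JNK3 source, biotin-GST-cJun(1-79) substrate, 10 uM ATP, compound 15 min preincubation.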

[16] = molecular target: Cytochrome P450 2C9 (Homo sapiens) (UniProt P11712); assay: qHTS Assay for Inhibitors and Substrates of Cytochrome P450 2C9 (AID 883); details: recombinant CYP2C9, luciferin-H luminescence, 60 min; series mostly up to 57.1 µM; note: nearly all actives have a fitted effect of over 60% in size
In short: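 Turnover of Luciferin-H (100uM, KM) by 10nM human CYP2C9 was measured over 60 min at 37C with NADPH regeneration; inhibitors and some substrates reduce luminescence. Data normalized to sulphaphenazole 57uM.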

[17] = molecular target: Cytochrome P450 2D6 (Homo sapiens) (UniProt P10635); assay: qHTS Assay for Inhibitors and Substrates of Cytochrome P450 2D6 (AID 891); details: recombinant CYP2D6, luciferin-ME EGE luminescence; series mostly up to 57.1 µM;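 note: luciferin methyl ether substrate demethylated by CYP2D6 with NADPH regeneration; nearly all actives have a fitted effect of over 60% in size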
In short: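 Human CYP2D6 (5 nM) with 30 uM Luciferin-ME EGE (at Km) in 100 mM KPO4, compound preincubated 10 min, then NADPH regeneration system for 60 min at room temperature. Luciferin read by luminescence; normalized to 1.43 uM quinidine.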

[18] = molecular target: Cytochrome P450 2C19 (Homo sapiens) (UniProt P33261); assay: qHTS Assay for Inhibitors and Substrates of Cytochrome P450 2C19 (AID 899); details: recombinant CYP2C19, luciferin-H EGE luminescence; series mostly up to 57.1 µM; note: nearly all actives have a fitted effect of over 60% in size
In short: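 Reactions contain 5nM enzyme, 10uM Luciferin-H EGE (KM) and 50mM KPO4; compound preincubates 10 min at 37C, NADPH regeneration starts turnover for 60 min. Luminescence after detection reagent gives activity.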

[19] = Confirmation and Secondary Assay for Modulators of Hemoglobin Beta Chain Splicing at IVS2 654 locus (AID 910); details: HeLa EGFP-654 splicing reporter, GFP fluorescence, 48 h; series mostly up to 46.1 µM;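 note: HeLa cells stably carrying EGFP split by mutant beta-globin IVS2-654 intron; per-well total GFP intensity by laser scanning cytometry after 2-day treatment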
In short: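 Readout: per-well total peak green fluorescence (488 nm ex, 500–520 nm em) from objects 5–250 µm, reflecting correct splicing of an EGFP-654 reporter. Compounds were applied for 2 days at 37 °C to overnight-plated HeLa EGFP-654 cells; controls were DMSO and 500 nM IVS2-654 PNA.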

[20] = Confirmation and Secondary Assay for Modulators of Hemoglobin Beta Chain Splicing at IVS2 705 locus (AID 930); details: HeLa EGFP-705 splicing reporter, GFP fluorescence, 48 h; series mostly up to 46.1 µM;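 note: HeLa cells stably expressing the EGFP-705 splicing reporter; GFP fluorescence per well restored by corrected splicing of the IVS2-705 intron in EGFP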
In short: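 Stable HeLa line with EGFP disrupted by mutant beta-globin intron 2 (705). Overnight attachment, then 2 days of compound at 37C, 5% CO2. Signal: peak GFP intensity summed over objects 5-250 µm.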

[21] = molecular target: DNA dC->dU-editing enzyme APOBEC-3G (Homo sapiens) (UniProt Q9HC16); assay: qHTS for inhibitors of Vif-A3G interactions: Validation (AID 588379); details: Vif-A3G protein interaction assay; series mostly up to 46.1 µM
In short: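 HeLa cells stably expressing Vif and A3G-eYFP, 700 cells/well, incubated overnight at 37 deg C, then exposed to compound overnight at 37 deg C. Inhibition of Vif-mediated degradation read as increased yellow fluorescence (Ex 488/Em 500-530) by laser-scanning cytometry.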

[22] = Primary qHTS for small molecule stabilizers of the endoplasmic reticulum resident proteome: Secreted ER Calcium Modulated Protein (SERCaMP) assay (AID 1508630); details: SH-SY5Y GLuc-SERCaMP (Gaussia luciferase released on ER calcium loss) secretion, thapsigargin, luminescence; series mostly up to 38.4 µM
In short: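 GLuc-SERCaMP-expressing SH-SY5Y cells, pretreated 16 h with compound, are challenged with thapsigargin to empty ER calcium stores; after 4 h, coelenterazine is added directly to the medium and luminescence is imaged.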

Sequence of Nucleoprotein (Lymphocytic choriomeningitis virus (strain Armstrong)) (P09992 whole entry, looked up): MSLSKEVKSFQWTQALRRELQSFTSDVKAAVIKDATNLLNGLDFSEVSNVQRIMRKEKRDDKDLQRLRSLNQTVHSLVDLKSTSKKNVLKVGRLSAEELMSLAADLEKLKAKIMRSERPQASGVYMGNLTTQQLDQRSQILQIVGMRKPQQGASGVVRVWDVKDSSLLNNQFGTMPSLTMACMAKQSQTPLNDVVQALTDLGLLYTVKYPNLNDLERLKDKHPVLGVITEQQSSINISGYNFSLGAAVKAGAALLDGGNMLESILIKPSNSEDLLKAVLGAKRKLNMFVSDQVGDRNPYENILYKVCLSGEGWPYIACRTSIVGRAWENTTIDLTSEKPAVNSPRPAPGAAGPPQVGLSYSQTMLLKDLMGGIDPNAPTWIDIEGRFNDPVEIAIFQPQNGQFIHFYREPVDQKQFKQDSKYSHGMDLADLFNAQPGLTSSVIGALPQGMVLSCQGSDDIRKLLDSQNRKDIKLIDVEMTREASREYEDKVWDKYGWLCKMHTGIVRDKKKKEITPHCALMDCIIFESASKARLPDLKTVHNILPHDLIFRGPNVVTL
Sequence of Cytochrome P450 3A4 (Homo sapiens) (P08684 whole entry, looked up): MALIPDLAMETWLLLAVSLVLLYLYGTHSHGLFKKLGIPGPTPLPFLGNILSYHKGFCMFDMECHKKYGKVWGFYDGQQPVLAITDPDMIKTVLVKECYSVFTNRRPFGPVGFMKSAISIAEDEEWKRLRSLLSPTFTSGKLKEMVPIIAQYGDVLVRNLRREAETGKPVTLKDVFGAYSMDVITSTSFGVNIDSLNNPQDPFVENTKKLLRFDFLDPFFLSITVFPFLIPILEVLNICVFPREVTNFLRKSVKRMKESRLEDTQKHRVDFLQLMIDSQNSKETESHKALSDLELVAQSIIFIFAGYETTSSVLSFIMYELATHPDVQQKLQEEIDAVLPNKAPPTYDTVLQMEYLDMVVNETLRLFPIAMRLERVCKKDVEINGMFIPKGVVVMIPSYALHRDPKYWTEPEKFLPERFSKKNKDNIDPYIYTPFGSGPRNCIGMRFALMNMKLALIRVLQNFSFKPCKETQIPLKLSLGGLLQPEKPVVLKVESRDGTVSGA
Sequence of Alpha-galactosidase (Coffea arabica) (Q42656 whole entry, looked up): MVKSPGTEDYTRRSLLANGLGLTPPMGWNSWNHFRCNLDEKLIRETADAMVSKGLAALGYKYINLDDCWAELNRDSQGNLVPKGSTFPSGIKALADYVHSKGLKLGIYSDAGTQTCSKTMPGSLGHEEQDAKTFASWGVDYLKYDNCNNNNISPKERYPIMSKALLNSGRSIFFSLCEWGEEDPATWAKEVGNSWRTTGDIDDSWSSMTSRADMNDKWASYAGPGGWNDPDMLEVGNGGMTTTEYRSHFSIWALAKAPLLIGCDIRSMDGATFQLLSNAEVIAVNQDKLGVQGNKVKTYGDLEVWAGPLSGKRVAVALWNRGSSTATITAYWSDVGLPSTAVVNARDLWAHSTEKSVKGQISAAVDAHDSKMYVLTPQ
Sequence of Cytochrome P450 1A2 (Homo sapiens) (P05177 whole entry, looked up): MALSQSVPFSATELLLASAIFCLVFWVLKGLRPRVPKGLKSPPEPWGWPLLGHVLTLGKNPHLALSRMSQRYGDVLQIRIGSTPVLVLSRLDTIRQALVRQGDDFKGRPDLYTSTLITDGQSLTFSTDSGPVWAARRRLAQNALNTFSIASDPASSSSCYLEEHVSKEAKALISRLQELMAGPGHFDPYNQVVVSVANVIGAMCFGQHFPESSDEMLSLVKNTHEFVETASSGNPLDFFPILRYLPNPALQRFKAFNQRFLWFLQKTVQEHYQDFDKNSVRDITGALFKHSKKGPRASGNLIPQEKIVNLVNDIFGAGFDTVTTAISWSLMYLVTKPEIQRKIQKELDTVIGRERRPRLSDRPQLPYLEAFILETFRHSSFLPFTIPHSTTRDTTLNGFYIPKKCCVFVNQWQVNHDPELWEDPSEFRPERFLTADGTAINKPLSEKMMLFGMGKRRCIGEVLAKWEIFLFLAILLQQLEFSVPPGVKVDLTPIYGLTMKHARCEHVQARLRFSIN
Sequence of DNA dC->dU-editing enzyme APOBEC-3G (Homo sapiens) (Q9HC16 whole entry, looked up): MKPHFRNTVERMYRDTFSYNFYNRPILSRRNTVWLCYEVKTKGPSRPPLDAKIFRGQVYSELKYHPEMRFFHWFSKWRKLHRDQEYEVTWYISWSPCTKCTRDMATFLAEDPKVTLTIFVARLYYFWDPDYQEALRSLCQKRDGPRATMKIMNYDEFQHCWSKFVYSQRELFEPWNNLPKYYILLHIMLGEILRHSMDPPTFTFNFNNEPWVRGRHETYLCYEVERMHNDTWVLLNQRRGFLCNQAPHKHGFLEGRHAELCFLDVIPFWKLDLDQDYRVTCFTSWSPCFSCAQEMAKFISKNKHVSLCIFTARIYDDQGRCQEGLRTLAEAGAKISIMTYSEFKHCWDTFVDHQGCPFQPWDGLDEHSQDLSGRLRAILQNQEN
Sequence of Glucocorticoid receptor (Homo sapiens) (P04150 whole entry, looked up, the tested form may be a part): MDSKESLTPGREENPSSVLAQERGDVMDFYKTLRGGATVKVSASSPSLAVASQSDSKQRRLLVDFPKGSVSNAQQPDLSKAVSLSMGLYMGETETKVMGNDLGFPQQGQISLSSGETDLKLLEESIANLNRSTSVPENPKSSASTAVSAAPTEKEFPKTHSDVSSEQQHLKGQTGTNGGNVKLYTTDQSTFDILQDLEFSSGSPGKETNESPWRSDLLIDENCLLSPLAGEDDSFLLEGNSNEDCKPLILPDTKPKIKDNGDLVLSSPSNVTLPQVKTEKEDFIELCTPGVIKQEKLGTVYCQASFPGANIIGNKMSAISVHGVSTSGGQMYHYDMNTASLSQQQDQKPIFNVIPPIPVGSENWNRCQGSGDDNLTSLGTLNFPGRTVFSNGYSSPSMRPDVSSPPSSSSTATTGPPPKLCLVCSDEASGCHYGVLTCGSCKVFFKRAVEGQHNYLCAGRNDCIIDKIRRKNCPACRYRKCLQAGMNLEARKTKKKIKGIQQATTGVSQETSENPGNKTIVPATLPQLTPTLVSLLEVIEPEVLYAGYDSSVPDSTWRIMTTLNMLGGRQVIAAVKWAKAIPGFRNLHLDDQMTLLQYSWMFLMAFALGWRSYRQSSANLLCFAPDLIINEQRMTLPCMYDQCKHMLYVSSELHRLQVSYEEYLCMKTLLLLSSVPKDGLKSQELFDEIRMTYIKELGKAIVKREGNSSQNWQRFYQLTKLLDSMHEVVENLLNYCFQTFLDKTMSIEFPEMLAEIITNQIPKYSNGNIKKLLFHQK
Sequence of Cytochrome P450 2D6 (Homo sapiens) (P10635 whole entry, looked up): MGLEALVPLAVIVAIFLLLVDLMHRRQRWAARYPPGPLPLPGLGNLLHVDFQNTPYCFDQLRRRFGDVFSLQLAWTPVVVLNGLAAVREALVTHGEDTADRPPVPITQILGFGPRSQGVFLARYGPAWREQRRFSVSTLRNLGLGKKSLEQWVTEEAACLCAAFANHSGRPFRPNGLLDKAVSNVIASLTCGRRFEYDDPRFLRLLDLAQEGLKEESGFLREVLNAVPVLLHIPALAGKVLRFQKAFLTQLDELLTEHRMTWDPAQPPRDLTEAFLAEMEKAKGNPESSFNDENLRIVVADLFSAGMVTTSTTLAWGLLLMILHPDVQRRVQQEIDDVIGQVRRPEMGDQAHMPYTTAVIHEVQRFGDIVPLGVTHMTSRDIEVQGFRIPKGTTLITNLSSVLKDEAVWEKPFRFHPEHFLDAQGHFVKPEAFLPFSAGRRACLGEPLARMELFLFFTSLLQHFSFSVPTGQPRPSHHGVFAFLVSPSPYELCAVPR
Sequence of Cytochrome P450 2C9 (Homo sapiens) (P11712 whole entry, looked up): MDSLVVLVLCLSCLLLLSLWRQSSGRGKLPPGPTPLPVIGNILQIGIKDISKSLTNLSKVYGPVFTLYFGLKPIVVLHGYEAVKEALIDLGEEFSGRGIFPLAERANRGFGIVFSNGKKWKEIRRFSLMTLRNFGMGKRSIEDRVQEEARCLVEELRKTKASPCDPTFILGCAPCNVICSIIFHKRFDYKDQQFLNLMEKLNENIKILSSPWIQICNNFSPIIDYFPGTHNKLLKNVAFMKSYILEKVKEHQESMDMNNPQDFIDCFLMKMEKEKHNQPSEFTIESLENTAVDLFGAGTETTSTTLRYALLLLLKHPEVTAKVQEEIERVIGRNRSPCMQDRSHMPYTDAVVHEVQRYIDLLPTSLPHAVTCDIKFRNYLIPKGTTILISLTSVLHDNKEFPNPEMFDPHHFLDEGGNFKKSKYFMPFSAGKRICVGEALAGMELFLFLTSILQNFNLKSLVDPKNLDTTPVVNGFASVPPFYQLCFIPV
Sequence of Cytochrome P450 2C19 (Homo sapiens) (P33261 whole entry, looked up): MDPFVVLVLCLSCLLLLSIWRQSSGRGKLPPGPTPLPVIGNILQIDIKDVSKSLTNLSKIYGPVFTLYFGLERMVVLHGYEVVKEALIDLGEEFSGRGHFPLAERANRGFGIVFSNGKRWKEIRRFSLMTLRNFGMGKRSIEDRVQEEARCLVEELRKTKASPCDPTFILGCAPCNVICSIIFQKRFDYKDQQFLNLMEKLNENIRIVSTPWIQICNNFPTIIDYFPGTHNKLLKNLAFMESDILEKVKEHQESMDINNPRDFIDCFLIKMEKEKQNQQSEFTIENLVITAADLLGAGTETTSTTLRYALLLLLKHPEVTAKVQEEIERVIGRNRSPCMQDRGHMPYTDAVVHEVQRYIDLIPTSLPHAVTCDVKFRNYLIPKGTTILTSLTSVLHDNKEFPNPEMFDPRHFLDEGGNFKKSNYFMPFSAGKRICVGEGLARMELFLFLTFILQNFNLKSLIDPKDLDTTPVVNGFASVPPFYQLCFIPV

COc1ccc2ccc(=O)oc2c1CC=C(C)C
inactive: Potency [2] | Potency [3] | Potency [4] | Potency [5] | Potency [6]
active: Potency [1] 15.8 µM

CC(C)Cc1ccc([C@H](C)C(=O)O)cc1
inactive: outcome [7] | Potency [3] | Potency [4] | Potency [5] | Potency [6]

c1ccc(C(NCCNC(c2ccccc2)c2ccccc2)c2ccccc2)cc1
inactive: outcome [8] | Potency [3] | Potency [4] | Potency [5]

Cc1cc(NC(=O)Nc2ccc3c(ccn3C)c2)sn1
inactive: outcome [7] | Potency [3] | Potency [4] | Potency [5] | Potency [6]

COc1ccc(-c2oc3c(CC=C(C)C)c(O)cc(O)c3c(=O)c2O)cc1
active: Potency [4] 38.5 µM | Potency [5] 3.43 µM
-9.03%: activity change, negative = inhibition [9]
inactive: Potency [3]

CCCCOc1c(C(=O)c2c(F)cc(C)cc2F)cnc2n[nH]cc12
active: Potency [3] 5.44 µM | Potency [4] 2.17 µM | Potency [5] 7.69 µM | Potency [10] 1.52 µM | Potency [9] 1.12 µM | Potency [12] 1.52 µM
inactive: Potency [11]

COc1cccc2c1cc([N+](=O)[O-])c1c(C(=O)O)cc3c(c12)OCO3
active: Potency [13] 31.6 µM
inactive: Potency [14] > 46 µM | outcome [15] | Potency [16] | Potency [2] | Potency [17] | Potency [18] | Potency [19] | outcome [20] | Potency [21] | Potency [22]
